In the supplement of paper PMC6555819:

Columns and labels:
Assay in all cases: PBM binding z-score (relative to random genomic background probes); higher = stronger binding; sequences stand for … in GC…GCGATTGACAGCGTAGAATGAAGG
[1] = system: FXR:RXRa (NR concentration 270 nM, RXRa partner concentration 90 nM)
Procedure, shortened: (§1)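 Ligand-free nuclear receptor dimers were applied to custom Agilent 4×180K protein-binding microarrays whose double-stranded probes carried direct-repeat seeds, single-nucleotide variants, half-site ablations and random human genomic background sequences in 34-nt variable regions. Incubation lasted 1 h. Binding z-scores were computed against the random background probes from regression-normalized fluorescence.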

[2] = system: LXRa:RXRa (NR concentration 270 nM, RXRa partner concentration 90 nM)
Procedure, shortened: as §1

[3] = system: LXRa homodimer (NR concentration 270 nM)
Procedure, shortened: as §1

[4] = system: LXRb:RXRa (NR concentration 270 nM, RXRa partner concentration 90 nM)
Procedure, shortened: as §1

[5] = system: LXRb homodimer (NR concentration 270 nM)
Procedure, shortened: as §1

[6] = system: PPARa:RXRa (NR concentration 270 nM, RXRa partner concentration 90 nM)
Procedure, shortened: as §1

[7] = system: PPARg:RXRa (NR concentration 180 nM, RXRa partner concentration 90 nM)
Procedure, shortened: as §1

[8] = system: PPARg:RXRa 270nM:90nM, anti-RXR (NR concentration 270 nM, RXRa partner concentration 90 nM)
Procedure, shortened: as §1

[9] = system: PPARg:RXRa 30nM:10nM, anti-RXR (NR concentration 30 nM, RXRa partner concentration 10 nM)
Procedure, shortened: as §1

[10] = system: PPARg:RXRa 90nM:30nM, anti-RXR (NR concentration 90 nM, RXRa partner concentration 30 nM)
Procedure, shortened: as §1

[11] = system: PPARg:RXRa DBDmut IVT, anti-RXR (DBD mutation: RXRa K156A/R161A, NR concentration 270 nM, RXRa partner concentration 90 nM)
Procedure, shortened: as §1

[12] = system: PPARg:RXRa IVT, anti-PPARg (NR concentration 270 nM, RXRa partner concentration 90 nM)
Procedure, shortened: as §1

[13] = system: PPARg DBDmut:RXRa IVT, anti-PPARg (DBD mutation: PPARg1 K132A/R137A, NR concentration 270 nM, RXRa partner concentration 90 nM)
Procedure, shortened: as §1

[14] = system: PPARg DBDmut IVT, anti-PPARg (DBD mutation: PPARg1 K132A/R137A, NR concentration 270 nM)
Procedure, shortened: as §1

[15] = system: PPARg homodimer (NR concentration 180 nM)
Procedure, shortened: as §1

[16] = system: PXR:RXRa (NR concentration 270 nM, RXRa partner concentration 90 nM)
Procedure, shortened: as §1

[17] = system: PXR homodimer (NR concentration 270 nM)
Procedure, shortened: as §1

[18] = system: RARa:RXR (NR concentration 270 nM, RXRa partner concentration 90 nM)
Procedure, shortened: as §1

[19] = system: RARa homodimer (NR concentration 270 nM)
Procedure, shortened: as §1

[20] = system: RARb:RXRa (NR concentration 270 nM, RXRa partner concentration 90 nM)
Procedure, shortened: as §1

Sequence	PBM binding z-score [1]	PBM binding z-score [2]	PBM binding z-score [3]	PBM binding z-score [4]	PBM binding z-score [5]	PBM binding z-score [6]	PBM binding z-score [7]	PBM binding z-score [8]	PBM binding z-score [9]	PBM binding z-score [10]	PBM binding z-score [11]	PBM binding z-score [12]	PBM binding z-score [13]	PBM binding z-score [14]	PBM binding z-score [15]	PBM binding z-score [16]	PBM binding z-score [17]	PBM binding z-score [18]	PBM binding z-score [19]	PBM binding z-score [20]
TGATATAGGTAATACAGGTGAAAGTCGGCATCTA	0.306	0.701	0.521	0.418	0.00189	2.16	2.39	2.3	1.33	2.05	4.32	4.45	1.57	1.13	1.38	0.409	0.476	0.69	0.77	0.624
TCTTGTAGATCAACGGTTAAGAAAGCCGAAGCCT	0.513	0.28	-0.0283	0.131	-0.0358	1.14	0.464	2.61	3.23	3.03	1.73	0.568	0.699	0.541	0.0861	0.292	-0.149	0.701	0.15	0.235
TCGAGTAGGTTAGTCGGGGCATTCACCCAACATA	0.0292	0.103	-0.165	0.627	-0.651	0.713	0.0859	0.905	0.99	0.993	2.26	1.7	-0.581	-0.56	0.252	0.243	-0.193	0.377	0.343	0.447
GCTTGTAGATCGAGGTTAAGAAAGACTAAGCTAA	0.262	1.09	-0.228	0.65	-0.682	1.68	-0.0308	0.648	-0.204	0.479	0.155	0.569	-0.125	0.233	0.235	0.519	-0.12	1.03	0.293	0.634
GCATACAGGTGAAACGCAGGTAACTCAGGGTGGC	-0.0721	0.132	-0.487	-0.143	-0.74	1.35	1.04	0.609	-0.12	0.232	3.57	1.78	-0.446	-0.192	-0.115	-0.254	-0.513	0.243	-0.373	0.744
AGGCAAAGTTCATCTAGGTAACGTAAGATATGCT	6.62	5.97	4.54	3.71	1.35	4.88	5.55	5.87	2.83	4.72	1.08	3.73	1.34	0.748	3.08	5.33	6.34	3.96	1.67	4.72
AGAATGAGGTTATGCGTAGATCAGGGAAGAAAGT	1.66	1.51	-0.231	1.31	-0.169	3.1	1.44	2	0.664	1.12	2.31	2.01	0.845	0.71	0.621	0.966	0.308	1.32	0.403	1.57
AATACAGGGTCATCGTAGGCCAGAGTCCGCACAG	7.16	6.35	2.6	4.52	1.21	5.96	6.83	5.83	2.39	4.51	2.98	4.32	0.922	0.82	2.39	4.96	0.483	4.93	0.764	4.45
GCAGACAGGTGAAACGCAGGTAACGCAGGGTGGC	-0.151	-0.229	-0.631	-0.357	-1.09	0.749	0.665	-0.038	-0.74	-0.0828	0.691	0.737	-0.603	-0.805	-0.678	-0.552	-0.857	0.395	-0.862	0.76
TAGCCTAGGTCAGATCGGGCCCGTATACGCTATA	1.58	1.2	-0.271	0.916	-0.19	1.67	0.67	0.657	-0.472	0.0407	0.295	1.06	-0.496	-0.614	-0.129	0.189	-0.808	1.16	-0.649	3.02
CCTACTGGGCCAAAGCTCATTGATTCCAATGCTC	-0.596	-0.522	-0.451	-0.576	-0.796	1.48	2.63	4.26	2.45	3.85	4.44	3.69	-0.419	-0.625	-0.0929	-0.568	-0.291	-0.318	-0.841	-0.251
CCTCGGAGGACAACAGCAGGTCAGAGCTGCCAGA	0.202	0.89	0.459	0.176	-0.75	0.561	0.1	-0.313	-0.784	-0.736	0.0913	-0.0313	-0.897	-1.32	0.749	0.458	-0.253	0.722	0.0209	2.04
CCGACTGGGGTAAAGGTTACCATACTCAGTACGA	1.25	1.37	-0.204	2.11	-0.702	5.22	11.1	9.31	8.82	10.7	3.8	5.39	0.251	0.0634	1.25	1.93	-0.316	3.23	0.475	2.02
GCTAGCAGGCCATTTGGTTCACTCAATGACGGGC	-0.456	-0.57	-0.84	-0.649	-0.937	-0.204	0.226	-0.536	-0.633	-0.582	1.03	-0.11	-0.667	-0.975	-0.906	-0.151	0.221	-0.572	-0.886	0.187
GCGATTGGGGCATCAGCAGGTTACCATAACTTAA	0.0293	-0.187	-0.243	1.24	-0.0268	0.814	0.255	-0.0261	-0.258	-0.582	1.79	0.996	-0.746	-0.408	0.245	0.113	-0.0157	0.281	-0.368	0.823
AGAATGAGGCTATTAAGATCAGGGAATTGCGGTC	-0.289	-0.438	-0.31	-0.728	-0.68	-0.226	0.441	-0.417	-0.0887	-0.313	0.775	0.484	0.528	-0.351	-0.817	-0.436	-0.252	-0.197	-0.295	0.119
CCTAGTTGGTCTAGGTCACACACGCTATAGGTAC	1.54	1.66	1.3	1.68	0.465	2.18	1.42	1.53	0.318	0.958	2.17	3.05	0.258	0.48	2.14	1.4	0.764	2.1	1.82	2.63
CCTACTGGGCCATCAGGTCATTGATATCAACGTT	1.4	1.19	1.28	1.56	-0.271	2.79	2.68	3.7	1.46	3.18	4.98	4.72	0.527	-0.213	1.26	1.56	0.961	1.65	0.0562	2.1
CCTAGCAGGCCAGGGTCACTCTAGCATTTCGCTT	1.58	1.43	-0.629	1.71	-0.953	2.59	0.377	1.19	-0.703	-0.00564	0.274	0.7	-1.19	-1.73	0.937	2.39	-0.295	3.03	-0.305	2.52
ATCTCTAGGTAACCCAGTTCAGTGAATGCCGAAC	0.242	0.741	0.606	0.843	0.72	1.72	1.52	1.69	0.311	1.12	4.06	4.47	1.33	1.28	1.12	1.64	1.23	0.719	0.547	0.652
CAAACTAGGCCAAAGGTCAAAGTCGAGCCAACCA	6.1	5.86	4.2	5.75	2.08	7.88	12.3	10.6	11	11.5	7.14	7.78	2.58	1.59	2.88	5.56	0.846	6.35	0.602	5.26
GCATATTGGTAATACAAGGTGAAAGTCCGATTGT	0.142	-0.00547	0.127	0.0375	-0.19	0.519	0.364	0.443	0.33	0.00917	0.078	0.938	1.13	0.842	0.326	0.0953	0.0473	0.645	-0.0157	0.266
CCTTACGGGTCACTCCGGGTTATAGCATCGGAGT	5.38	6.79	0.448	4.31	0.169	4.62	3.58	4.18	1.34	3.26	1.96	3.06	0.27	-0.00571	1.92	4.6	-0.199	3.88	0.188	3.37
CCGACTGGGGCATAAGGCTACCATAAGCCAGCCC	-0.264	-0.169	-0.35	-0.67	-1.17	0.356	1.55	2.13	0.339	1.84	2.4	2.19	-1.08	-1.23	0.226	-0.731	-0.51	-0.184	0.133	0.337
CTACCAAGCTGAACAAGGTCGTTGATTACTATTC	0.51	0.731	0.686	1.31	-0.0286	0.706	-0.00663	0.00986	-0.206	-0.336	0.107	-0.452	0.163	0.158	0.308	1.39	1.02	1.31	0.561	0.523
GCGACTGGGGTAAAGCAGGTTACCATAAGGTTGG	0.315	0.949	-0.396	0.852	-0.819	1.66	0.941	1.19	0.0678	0.64	3.33	2.74	-0.328	-0.991	-0.0118	0.651	-0.238	0.955	-0.412	0.44
CCTGCTAGGTCAATGGTCAGCTACAGCAGCTCGC	3.03	2.08	-0.0038	1.55	-0.217	2.98	4.03	5.1	2.52	4.92	4.55	3.95	-0.354	-0.419	1.53	1.04	-0.299	1.64	-0.404	3.58
CGTCCAAGGTCAATGCTCGGTCAGTGAAAGCATT	5.98	5.55	2.7	4.04	0.788	5	3.34	3.99	1.61	2.79	3.28	3.36	-0.42	-0.828	2.78	3.93	0.774	5.12	0.202	5.11
ATCGAAAGATCGAGGTGAGTATAGAGAAAGGGAA	0.0424	0.111	-0.321	-0.262	-0.23	0.469	0.553	0.362	0.533	0.418	-0.0862	1.27	0.466	0.643	-0.144	-0.176	-0.105	0.139	-0.0593	0.194
